The nature of experiment [1]: qHTS assay to identify aromatase inhibitors - cell viability counter screen (AID 743084).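 Note: cells stimulated with testosterone during compound exposure; nearly all actives have a fitted effect of over 55% in size.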 A general note: qHTS replaces the single test concentration by a dilution series.
The target in experiment [2] is Aryl hydrocarbon receptor (Homo sapiens) (UniProt P35869). In words: qHTS assay to identify small molecule that activate the aryl hydrocarbon receptor (AhR) signaling pathway (AID 743085).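 Note: HG2L7.5c1 human HepG2 liver cells with stably integrated DRE-driven firefly reporter; series mostly up to about 70 µM; nearly all actives have a fitted effect of over 15% in size.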 The procedure, abridged: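 HepG2 cells stably carrying a 20-DRE firefly luciferase reporter (HG2L7.5c1) treated with compound for 24 hr at 37C. Luciferase read by ONE-Glo luminescence, with CellTiter-Fluor viability read first.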
Chain of Aryl hydrocarbon receptor (Homo sapiens) (P35869 whole entry, looked up): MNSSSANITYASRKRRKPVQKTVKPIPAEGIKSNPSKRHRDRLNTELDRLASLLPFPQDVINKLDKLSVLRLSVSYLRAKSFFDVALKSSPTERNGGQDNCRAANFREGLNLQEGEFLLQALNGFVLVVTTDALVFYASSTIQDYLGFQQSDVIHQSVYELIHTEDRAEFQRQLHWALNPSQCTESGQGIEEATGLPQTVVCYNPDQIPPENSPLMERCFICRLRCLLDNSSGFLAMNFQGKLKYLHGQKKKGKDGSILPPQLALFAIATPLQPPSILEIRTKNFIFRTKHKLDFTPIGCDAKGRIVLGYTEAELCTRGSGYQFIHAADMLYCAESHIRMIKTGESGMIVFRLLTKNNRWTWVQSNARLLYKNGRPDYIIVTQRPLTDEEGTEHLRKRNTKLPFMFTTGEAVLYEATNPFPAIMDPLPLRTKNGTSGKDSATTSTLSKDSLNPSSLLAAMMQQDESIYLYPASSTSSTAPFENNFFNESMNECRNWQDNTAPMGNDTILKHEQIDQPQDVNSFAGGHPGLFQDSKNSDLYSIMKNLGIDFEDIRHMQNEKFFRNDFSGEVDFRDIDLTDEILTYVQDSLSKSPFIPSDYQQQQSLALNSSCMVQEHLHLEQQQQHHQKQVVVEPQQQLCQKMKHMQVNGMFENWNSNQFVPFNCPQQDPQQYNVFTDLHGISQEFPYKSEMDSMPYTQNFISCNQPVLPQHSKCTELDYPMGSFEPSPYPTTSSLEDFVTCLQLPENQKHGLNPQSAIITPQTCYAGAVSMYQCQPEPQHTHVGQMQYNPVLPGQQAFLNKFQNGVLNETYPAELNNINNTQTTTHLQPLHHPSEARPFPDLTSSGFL

Experiment [3] can be described thus: qHTS assay to identify small molecule that activate the aryl hydrocarbon receptor (AhR) signaling pathway - cell viability counter screen (AID 743086). Note: series mostly up to about 70 µM; nearly all actives have a fitted effect of over 45% in size. An outline of the steps:
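HepG2-AhR-luc (HG2L7.5c1) cells, 4000/well, were preincubated 5 h at 37C, exposed to compound in qHTS format for 24 hr at 37C, then given CellTiter-Fluor for 30 min; viability was read as fluorescence in the reporter wells.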

Experiment [4] deals with Peroxisome proliferator-activated receptor gamma (Homo sapiens) (UniProt P37231). In words: qHTS assay to identify small molecule agonists of the peroxisome proliferator-activated receptor gamma (PPARg) signaling pathway (AID 743094; active = well fitted activation curve with a large enough effect in the signal ratio in the repeat runs, not every such curve was filed as active; the % refers to the signal ratio). The procedure, abridged: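 Stably transfected HEK293H cells (GeneBLAzer PPARg UAS-bla) were incubated with test substances for 17 h at 37C after a 5 h pre-incubation; beta-lactamase activity was then detected by FRET substrate fluorescence.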
Chain of Peroxisome proliferator-activated receptor gamma (Homo sapiens) (P37231 whole entry, looked up): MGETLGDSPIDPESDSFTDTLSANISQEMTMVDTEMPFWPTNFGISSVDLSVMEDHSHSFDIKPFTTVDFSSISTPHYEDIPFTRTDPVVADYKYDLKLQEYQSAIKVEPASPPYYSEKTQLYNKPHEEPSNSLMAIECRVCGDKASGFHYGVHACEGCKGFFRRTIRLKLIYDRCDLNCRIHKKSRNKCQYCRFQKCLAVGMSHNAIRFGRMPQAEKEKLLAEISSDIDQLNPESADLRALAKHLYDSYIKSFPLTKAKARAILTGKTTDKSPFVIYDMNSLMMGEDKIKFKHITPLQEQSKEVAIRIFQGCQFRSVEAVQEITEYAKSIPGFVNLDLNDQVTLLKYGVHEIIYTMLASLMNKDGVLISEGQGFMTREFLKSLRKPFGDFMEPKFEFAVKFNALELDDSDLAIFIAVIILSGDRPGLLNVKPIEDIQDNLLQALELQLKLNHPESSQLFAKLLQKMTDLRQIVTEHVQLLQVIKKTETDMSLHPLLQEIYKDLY

Experiment [5] shares this target. In words: qHTS assay to identify small molecule antagonists of the peroxisome proliferator-activated receptor gamma (PPARg) signaling pathway (AID 743191; calls by dose curve; note: series mostly up to about 63 µM; nearly all actives have a fitted effect of over 30% in size). The procedure, abridged:
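GeneBLAzer PPARg UAS-bla HEK293H cells carrying a UAS-driven beta-lactamase reporter were plated at 3000 cells/well, preincubated 5 h at 37C, then given compound for 17 h at 37C; LiveBLAzer B/G FRET substrate was read after 1 h at room temperature.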

Experiment [6] can be described thus: qHTS assay to identify small molecule antagonists of the peroxisome proliferator-activated receptor gamma (PPARg) signaling pathway - cell viability counter screen (AID 743194). Note: nearly all actives have a fitted effect of over 55% in size. An outline of the steps:
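PPARg-UAS-bla HEK293H cells were plated, rested 5 h at 37 C, then treated with compounds plus rosiglitazone (50 nM final) for 17 h at 37 C; viability was then read by CellTiter-Glo luminescence after 30 min at room temperature.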

Experiment [7] in a line: qHTS assay for small molecule agonists of the antioxidant response element (ARE) signaling pathway (AID 743202; active = well fitted activation curve with a large enough effect in the signal ratio in the repeat runs, not every such curve was filed as active; the % refers to the signal ratio). The procedure, abridged: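 Read-out: LiveBLAzer B/G FRET substrate fluorescence after 2 h at room temperature, following 16 h compound treatment at 37 C of HepG2 cells carrying an ARE-driven beta-lactamase reporter.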
Experiment [8] can be described thus: qHTS assay for small molecule agonists of the antioxidant response element (ARE) signaling pathway - cell viability counter screen (AID 743203; calls by dose curve; note: nearly all actives have a fitted effect of over 55% in size). The procedure, abridged:
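Cells (ARE-bla HepG2, 2,000/well) receive DMSO-dissolved compounds after a 5 hrs rest. Plates incubate 16 hrs at 37C/5% CO2. CellTiter-Glo luminescence is then recorded after 30 min at room temperature.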

Experiment [9] can be described thus: qHTS assay for small molecule activators of the heat shock response signaling pathway - cell viability counter screen (AID 743209). Note: nearly all actives have a fitted effect of over 50% in size. The procedure, abridged: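 Quantitative HTS format, Tox21 10K library. HeLa cells carrying an HSE-driven beta-lactamase reporter were treated 5 h at 37 C, then assessed for viability by CellTiter-Glo luminescence.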
The target of experiment [10] is Peroxisome proliferator-activated receptor delta (Homo sapiens) (UniProt Q03181). Kind of experiment: qHTS assay to identify small molecule agonists of the peroxisome proliferator-activated receptor delta (PPARd) signaling pathway (AID 743212; calls by dose curve). An outline of the steps:
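GeneBLAzer PPARd UAS-bla HEK293H cells (beta-lactamase reporter under UAS control), plated and rested 5 h at 37 C, then exposed to compounds in DMSO at 37 C; LiveBLAzer B/G FRET substrate added, 2 h room temperature, fluorescence read.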

A short description of experiment [11]: qHTS assay to identify small molecule antagonists of the peroxisome proliferator-activated receptor delta (PPARd) signaling pathway - cell viability counter screen (AID 743213). Note: nearly all actives have a fitted effect of over 50% in size. Note: potency is the fitted concentration of half-maximal effect. An outline of the steps: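 In this counter screen, HEK293H cells carrying a UAS-beta-lactamase reporter are co-treated with test compounds and 300 nM L165041 (final) for 17 h at 37 C; cell viability is quantified by CellTiter-Glo luminescence.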

Experiment [12] addresses Peroxisome proliferator-activated receptor delta (Homo sapiens) (UniProt Q03181). In words: qHTS assay to identify small molecule antagonists of the peroxisome proliferator-activated receptor delta (PPARd) signaling pathway (AID 743215; active = well fitted inhibition curve with a large enough effect in the signal ratio in the repeat runs, not every such curve was filed as active; the % refers to the signal ratio;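 note: cells stimulated with agonist L165041 at 300 nM final during compound exposure; series mostly up to about 62 µM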). An outline of the steps: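 Antagonist-mode beta-lactamase reporter screen: HEK293H cells with UAS-bla under PPARd control, stimulated by 300 nM L165041 (final) alongside test compound for 17 h at 37 C, then FRET fluorescence after 2 h substrate incubation.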

Experiment [13] can be described thus: qHTS assay to identify small molecule agonists of the farnesoid-X-receptor (FXR) signaling pathway - cell viability counter screen (AID 743218). Note: nearly all actives have a fitted effect of over 45% in size. An outline of the steps: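 In GeneBLAzer FXR-UAS-bla HEK 293T cells, compounds act for 16 h at 37 C. Cell viability is then scored in the reporter wells by CellTiter-Glo, 30 min at RT, luminescence.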
The nature of experiment [14]: qHTS assay to identify small molecule antagonists of the farnesoid-X-receptor (FXR) signaling pathway - cell viability counter screen (AID 743221; active = well fitted cell-killing curve with a large enough effect in the repeat runs, not every such curve was filed as active; note: nearly all actives have a fitted effect of over 50% in size). The procedure, abridged: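 GeneBLAzer FXR-UAS-bla HEK 293T cells, compound plus chenodeoxycholic acid (50 uM final), 16 h at 37 C. CellTiter-Glo added to the same wells after the beta-lactamase read; luminescence read after 30 min at room temperature as viability.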

Experiment [15] deals with Vitamin D3 receptor (Homo sapiens) (UniProt P11473). In words: qHTS assay to identify small molecule agonists of the vitamin D receptor (VDR) signaling pathway (AID 743222; calls by dose curve). An outline of the steps: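 Agonist activity measured in VDR-bla reporter cells. Exposure 16 h, 37C, 5% CO2; detection by B/G FRET substrate, 2 h RT.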
Chain of Vitamin D3 receptor (Homo sapiens) (P11473 whole entry, looked up): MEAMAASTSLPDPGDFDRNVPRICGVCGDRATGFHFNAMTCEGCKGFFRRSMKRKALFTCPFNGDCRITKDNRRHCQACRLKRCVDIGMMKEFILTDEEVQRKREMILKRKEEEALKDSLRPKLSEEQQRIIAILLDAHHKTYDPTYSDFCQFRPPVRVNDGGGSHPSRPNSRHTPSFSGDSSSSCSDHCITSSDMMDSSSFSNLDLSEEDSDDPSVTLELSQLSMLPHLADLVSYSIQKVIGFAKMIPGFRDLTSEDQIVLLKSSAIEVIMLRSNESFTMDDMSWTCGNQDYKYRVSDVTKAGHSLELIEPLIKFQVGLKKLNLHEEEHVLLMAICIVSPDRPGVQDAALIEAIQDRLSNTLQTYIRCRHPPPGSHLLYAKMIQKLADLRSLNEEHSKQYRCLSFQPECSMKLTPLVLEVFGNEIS
Experiment [16] has the same target. In words: qHTS assay to identify small molecule antagonists of the vitamin D receptor (VDR) signaling pathway (AID 743223; active = well fitted inhibition curve with a large enough effect in the signal ratio in the repeat runs, not every such curve was filed as active; the % refers to the signal ratio). An outline of the steps:
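VDR-bla cells were treated with compound plus 3 nM final 1alpha,25-dihydroxyvitamin D3 for 16 h at 37C. Beta-lactamase reporter read by B/G FRET substrate fluorescence after 2 h at room temperature. qHTS format.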

A short description of experiment [17]: qHTS assay for small molecule activators of the heat shock response signaling pathway (AID 743210; active = well fitted activation curve with a large enough effect in the signal ratio in the repeat runs, with a control signal flat, not every such curve was filed as active; the % refers to the signal ratio; note: series mostly up to about 63 µM). The procedure, abridged: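 HSE-bla HeLa cells (beta-lactamase reporter under heat shock response elements) were exposed to compounds for 5 h at 37 C, then loaded with LiveBLAzer B/G FRET substrate for 2.5 h at room temperature before fluorescence reading.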

Experiment [18] in a line: qHTS assay to identify small molecule agonists of the peroxisome proliferator-activated receptor delta (PPARd) signaling pathway - cell viability counter screen (AID 743211). Note: nearly all actives have a fitted effect of over 55% in size. The procedure, abridged: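 PPARd-bla HEK293H cells (3000/well) were pre-incubated 5 h at 37 C, then exposed to compound for 17 h at 37 C. After 2 h with LiveBLAzer substrate, CellTiter-Glo was added to the same wells; luminescence read after 30 min at room temperature.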

Experiment [19] addresses Bile acid receptor (Homo sapiens) (UniProt Q96RI1). In words: qHTS assay to identify small molecule antagonists of the farnesoid-X-receptor (FXR) signaling pathway (AID 743217; active = well fitted inhibition curve with a large enough effect in the signal ratio in the repeat runs, not every such curve was filed as active; the % refers to the signal ratio). An outline of the steps: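 Beta-lactamase reporter under UAS control in HEK 293T cells; compound exposure 16 h at 37 °C in the presence of chenodeoxycholic acid (50 uM final); signal from B/G FRET substrate after 2 h at room temperature.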

The target is the same in experiment [20]. Kind of experiment: qHTS assay to identify small molecule agonists of the farnesoid-X-receptor (FXR) signaling pathway (AID 743220; active = well fitted activation curve with a large enough effect in the signal ratio in the repeat runs, not every such curve was filed as active; the % refers to the signal ratio). An outline of the steps:
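Beta-lactamase reporter under UAS control in GeneBLAzer FXR HEK 293T cells (5000/well) measured with LiveBLAzer FRET substrate after 2 h at room temperature. Compound exposure lasted 16 h at 37C.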

Results filed as inconclusive are left out. Unmarked numbers belong to inactive results. Active and inactive are the calls of the source. Unless noted, calls come from the whole dose curve; as a rule, active = well fitted curve in the direction sought with a large enough effect in the repeat runs; inconclusive = weak or mixed curves; inactive = no such curve, though single readings can be large; an effect the other way counts as inactive or inconclusive.

Chain of Bile acid receptor (Homo sapiens) (Q96RI1 whole entry, looked up): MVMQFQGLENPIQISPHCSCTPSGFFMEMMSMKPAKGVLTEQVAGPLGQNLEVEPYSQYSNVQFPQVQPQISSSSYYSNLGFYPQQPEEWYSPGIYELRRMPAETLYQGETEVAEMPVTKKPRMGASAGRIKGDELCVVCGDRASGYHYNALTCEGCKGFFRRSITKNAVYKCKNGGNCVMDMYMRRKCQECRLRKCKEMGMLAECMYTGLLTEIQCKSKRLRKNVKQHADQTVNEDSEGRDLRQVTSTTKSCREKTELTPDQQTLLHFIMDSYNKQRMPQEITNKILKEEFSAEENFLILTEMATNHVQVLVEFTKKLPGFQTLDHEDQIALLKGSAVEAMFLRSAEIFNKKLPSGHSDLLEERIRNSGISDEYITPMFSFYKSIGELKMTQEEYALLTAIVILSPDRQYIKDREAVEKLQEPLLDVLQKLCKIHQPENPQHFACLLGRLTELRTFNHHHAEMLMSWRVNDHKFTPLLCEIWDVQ
Chain of Peroxisome proliferator-activated receptor delta (Homo sapiens) (Q03181 whole entry, looked up): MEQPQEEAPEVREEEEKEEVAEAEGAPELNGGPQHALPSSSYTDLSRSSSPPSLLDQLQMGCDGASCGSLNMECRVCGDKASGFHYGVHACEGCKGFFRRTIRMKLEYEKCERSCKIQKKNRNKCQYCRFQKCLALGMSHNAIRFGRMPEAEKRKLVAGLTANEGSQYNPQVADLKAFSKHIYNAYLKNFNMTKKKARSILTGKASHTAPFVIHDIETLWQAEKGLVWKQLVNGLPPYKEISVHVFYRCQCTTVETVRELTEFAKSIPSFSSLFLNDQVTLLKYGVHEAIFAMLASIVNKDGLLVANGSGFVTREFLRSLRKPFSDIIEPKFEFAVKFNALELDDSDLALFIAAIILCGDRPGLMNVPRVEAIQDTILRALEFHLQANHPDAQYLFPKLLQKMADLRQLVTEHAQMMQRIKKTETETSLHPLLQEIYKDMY

For `O=C(O)c1cccc(C(F)(F)F)c1`, the Potency result in [1], in experiment [2], in experiment [3], in experiment [4], in experiment [5] and in [6] was “inactive” each time. For the same compound, the Potency result in experiment [7], in experiment [8], in experiment [9], in [10], in experiment [11] and in [12] was “inactive” in each case. The Potency entry in experiment [13], in [14] and in experiment [15] was “inactive” in each case.
`C=C(C)C(=O)OCCCCCCCCCC`: the Potency entry in [1], in experiment [2], in experiment [3], in [4], in experiment [5] and in experiment [6] was “inactive” in each case. Also, the Potency result in [7], in [8], in [9], in experiment [14] and in experiment [16] was “inactive” in each case. In addition, the Potency in experiment [11] is 39.2 µM (active).
Regarding `OCC(F)(F)F`, the Potency result in experiment [1], in experiment [2], in experiment [3], in experiment [4], in experiment [5] and in [6] was “inactive” in each case. Also, the Potency entry in experiment [7], in [8], in [9], in [17], in experiment [18] and in experiment [10] was “inactive” each time. For the same compound, the Potency entry in experiment [12], in experiment [19], in [13], in experiment [20], in experiment [14] and in experiment [15] was “inactive” in each case. For the same compound, in experiment [16], the Potency result is “inactive”.
In the case of `O=C(O)[C@H](O)[C@@H](O)[C@H](O[C@@H]1O[C@H](CO)[C@H](O)[C@H](O)[C@H]1O)[C@H](O)CO`, the Potency result in [1], in experiment [2], in [3], in experiment [4], in experiment [5] and in experiment [6] was “inactive” throughout. The Potency result in experiment [7], in experiment [8], in experiment [9], in [18], in experiment [10] and in experiment [11] was “inactive” throughout. The Potency entry in experiment [12], in experiment [14], in [15] and in [16] was “inactive” throughout.
Take `Clc1sc(Cl)c(Cl)c1Cl`: the Potency result in [1], in [2], in [3], in experiment [4], in experiment [5] and in experiment [6] was “inactive” in each case. Besides, the Potency result in experiment [7], in experiment [9], in [17], in [18], in experiment [10] and in experiment [11] was “inactive” each time. Besides, the Potency result in experiment [12], in experiment [13], in experiment [14], in [15] and in experiment [16] was “inactive” in each case.
Regarding `CC(C)(C)C1CCC(=O)CC1`, the Potency result in experiment [1], in experiment [2], in experiment [3], in [4], in experiment [5] and in experiment [6] was “inactive” each time. Moreover, the Potency entry in experiment [7], in [8], in experiment [10], in experiment [19], in [13] and in experiment [14] was “inactive” in each case. The Potency entry in experiment [15] and in experiment [16] was “inactive” in each case.
As to `C1CCC(SSC2CCCCC2)CC1`, the Potency result in [1], in [2], in experiment [3], in [4], in experiment [5] and in experiment [6] was “inactive” throughout. Moreover, the Potency entry in experiment [8], in experiment [9], in [17], in [18], in experiment [10] and in experiment [12] was “inactive” each time. Also, the Potency entry in experiment [14] and in experiment [15] was “inactive” in each case.
Turning to `CC(C)OC(=O)C(O)(CC(=O)O)CC(=O)O`, the Potency result in experiment [1], in [2], in experiment [3], in experiment [4], in experiment [5] and in experiment [6] was “inactive” in each case. Besides, the Potency entry in experiment [7], in experiment [18], in [10], in experiment [11], in experiment [19] and in experiment [13] was “inactive” in each case. For the same compound, the Potency entry in experiment [20], in experiment [15] and in experiment [16] was “inactive” each time.
As for `Cc1ccc(-c2ccccc2)cc1`, the Potency result in [1], in experiment [2], in [3], in experiment [4], in experiment [5] and in experiment [6] was “inactive” in each case. The Potency result in experiment [7], in [8], in [9], in [17], in [18] and in [10] was “inactive” in each case. The Potency entry in experiment [11], in [12], in experiment [13], in [14] and in [15] was “inactive” in each case.

Source of the values: PubChem BioAssay (Tox21).
